Only a selection was taken, and hits are over-represented in it overall.
Dicer inh: inhibitors of human Dicer processing of pre-microRNA. cat-ELCCA pre-miR-21 Dicer processing, chemiluminescence; hits give high values. Q9UPY3. AID 1347074. z-score at 25 µM. 6% of 47,000 active; in the data active = z-score above about 3, passing the limit was not always enough;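 also: higher signal means more uncleaved substrate so more Dicer inhibition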
Target sequence (Q9UPY3 whole entry, looked up): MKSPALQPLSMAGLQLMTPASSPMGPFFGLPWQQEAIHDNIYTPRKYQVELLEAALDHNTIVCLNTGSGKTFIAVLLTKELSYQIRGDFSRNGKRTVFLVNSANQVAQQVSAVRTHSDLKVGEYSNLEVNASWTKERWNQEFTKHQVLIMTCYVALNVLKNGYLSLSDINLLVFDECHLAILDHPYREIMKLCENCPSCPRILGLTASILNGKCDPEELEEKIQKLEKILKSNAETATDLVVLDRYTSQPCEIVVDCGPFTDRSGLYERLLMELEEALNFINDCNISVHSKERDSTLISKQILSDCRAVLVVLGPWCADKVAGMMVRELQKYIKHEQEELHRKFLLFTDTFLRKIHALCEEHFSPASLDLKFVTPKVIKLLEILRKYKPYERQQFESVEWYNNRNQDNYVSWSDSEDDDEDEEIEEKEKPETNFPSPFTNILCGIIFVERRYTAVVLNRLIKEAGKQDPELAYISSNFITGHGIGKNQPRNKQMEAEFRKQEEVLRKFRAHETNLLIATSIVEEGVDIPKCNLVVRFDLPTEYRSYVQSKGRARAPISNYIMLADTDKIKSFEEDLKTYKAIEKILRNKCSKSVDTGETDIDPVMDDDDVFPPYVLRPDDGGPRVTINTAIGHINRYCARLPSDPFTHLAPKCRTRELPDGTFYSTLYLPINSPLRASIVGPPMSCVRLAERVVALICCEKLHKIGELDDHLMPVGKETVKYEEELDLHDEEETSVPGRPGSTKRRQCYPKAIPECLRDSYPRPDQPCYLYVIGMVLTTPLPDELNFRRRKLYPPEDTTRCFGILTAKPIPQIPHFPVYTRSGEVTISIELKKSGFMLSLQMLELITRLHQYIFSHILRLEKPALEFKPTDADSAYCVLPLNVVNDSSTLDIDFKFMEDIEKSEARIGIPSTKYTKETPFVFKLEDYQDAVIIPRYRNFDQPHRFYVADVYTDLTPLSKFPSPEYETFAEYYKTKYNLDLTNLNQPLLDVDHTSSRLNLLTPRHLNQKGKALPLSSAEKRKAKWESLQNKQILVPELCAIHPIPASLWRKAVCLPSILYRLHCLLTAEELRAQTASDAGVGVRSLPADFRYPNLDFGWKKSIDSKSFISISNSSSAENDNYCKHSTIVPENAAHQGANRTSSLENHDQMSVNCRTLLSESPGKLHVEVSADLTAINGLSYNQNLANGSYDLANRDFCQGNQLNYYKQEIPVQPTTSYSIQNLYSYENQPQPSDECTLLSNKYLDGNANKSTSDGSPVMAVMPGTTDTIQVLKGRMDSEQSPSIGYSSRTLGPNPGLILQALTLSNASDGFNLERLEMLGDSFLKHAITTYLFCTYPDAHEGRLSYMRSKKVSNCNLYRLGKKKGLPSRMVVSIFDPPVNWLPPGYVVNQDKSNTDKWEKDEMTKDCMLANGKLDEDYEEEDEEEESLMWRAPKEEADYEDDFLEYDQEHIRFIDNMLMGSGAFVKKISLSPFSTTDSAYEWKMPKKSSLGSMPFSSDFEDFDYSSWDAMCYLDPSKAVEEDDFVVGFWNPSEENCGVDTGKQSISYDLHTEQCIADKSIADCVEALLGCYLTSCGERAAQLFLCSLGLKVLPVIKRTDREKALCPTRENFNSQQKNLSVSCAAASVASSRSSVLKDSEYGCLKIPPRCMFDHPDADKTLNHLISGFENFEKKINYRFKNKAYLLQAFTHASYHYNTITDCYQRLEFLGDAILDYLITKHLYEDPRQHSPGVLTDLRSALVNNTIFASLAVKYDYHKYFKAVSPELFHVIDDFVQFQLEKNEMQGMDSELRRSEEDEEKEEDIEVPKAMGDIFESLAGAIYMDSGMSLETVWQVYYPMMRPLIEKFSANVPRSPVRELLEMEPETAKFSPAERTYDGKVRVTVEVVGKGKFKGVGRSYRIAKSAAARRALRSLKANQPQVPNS
A number is an active result; n = inactive.

SMILES	Dicer inh
CCOC(=O)c1ccc2c(c1)C1C=CCC1C(c1ccc(Br)cc1)N2 (centres undefined)	5.6
COC(=O)C1=C(C#N)NC(C)=C(C(=O)OC(C)C)C1c1cccc([N+](=O)[O-])c1 (centres undefined)	n
Cc1cccc(C(=O)Oc2ccc3oc(=O)sc3c2)c1	5.5
C=C1C[C@@]23CC[C@H]4[C@@](C)(CCC[C@@]4(C)C(=O)OC4OC(CO)C(O)C(O)C4O)[C@@H]2CC[C@]1(OC1OC(CO)C(O)C(O)C1OC1OC(CO)C(O)C(O)C1O)C3 (some centres undefined)	n
CCC1SC2=NC(C)=C(C(=O)OC)C(c3ccccc3)N2C1=O (centres undefined)	n
Cc1c(C(=O)O/N=C(\N)c2ccc(OS(=O)(=O)N(C)C)cc2)oc2ccccc12	n
Cc1ccc(S(=O)(=O)Oc2c(-c3ccccc3)c(=O)n(C)c3ccccc23)cc1	n
Clc1ccc(OCCSc2nc3ccccc3o2)cc1	n
COc1ccc(-c2csc3ncn(C(C)C(=O)O)c(=O)c23)cc1OC (centres undefined)	n
CCOC(=O)c1c(C)c(C#N)c(N)n1-c1ccc(C)cc1	n
C=CCSc1nnc(-c2ccc(O)cc2)o1	n
Cc1ccc2c(C)c(C(=O)N(Cc3ccc(N(C)C)cc3)C3CCS(=O)(=O)C3)oc2c1 (centres undefined)	5.1
Cc1cc(Br)ccc1OCc1nc(-c2ccccn2)no1	n
c1cn(CCCNc2ncnc3ccsc23)cn1	n
CC(C)(C)OC(=O)N[C@@H](Cc1ccccc1)C(=O)NNC(=S)NCC1CC1	n
COCCOC(=O)C1=C(C)NC2=C(C(=O)CCC2)C1c1ccc(Br)cc1 (centres undefined)	n
O=C(O)c1ccc(CSc2n[nH]c(Cc3ccccc3)n2)o1	n
CCN(C(=O)c1ccc([N+](=O)[O-])o1)c1ccccc1	n
CCOC(=O)C1C(=O)CC(O)(c2ccccc2)CC1c1ccccc1 (centres undefined)	n
COc1cc(/C=N/NC(=O)c2cc(-c3ccccc3)sc2N)cc(OC)c1OC	n
S=c1[nH]nc(Nc2ccc(Br)cc2Cl)s1	n
COc1cccc(CNc2nccs2)c1O	n
COC(=O)c1ccc(C(=O)OC)nc1	3.9
CN1CCN(CCCN2c3ccccc3Sc3ccc(S(=O)(=O)N(C)C)cc32)CC1	6
CCOC(=O)C(=CNc1ccc(Br)cn1)C(=O)OCC	n
SMILES	Dicer inh
COC(=O)c1cn(C(=O)COc2ccc(Cl)cc2)c2ccccc12	n
Cc1cc(Nc2cc(C(F)(F)F)nc3c(Cl)cccc23)on1	n
COc1ccc(C(=O)NC(=O)N=S(C)(=O)c2ccc(C(F)(F)F)cn2)cc1 (centres undefined)	n
Cc1cc(C2CCCCC2)ccc1O	5.63
O=C(NCCNC(=O)Nc1ccc(Cl)cc1)Nc1ccc(Cl)cc1	n
CC(=O)OCC12COC(c3ccc(OC(C)=O)cc3)C(C(C)=CC1C)C2C (centres undefined)	3.4
COc1ccc(OCc2nc(C#N)c(NCCN(C)C)o2)cc1	n
Nc1ncnc2nc(SCCC(=O)O)[nH]c12	3.8
CC(C)(C)C(=O)NNC(=O)C(C)(C)C	n
CSc1cccc(NC(=O)c2sc3nc(C)cc(C)c3c2N)c1	n
O=C1CC(c2ccc3c(c2)OCO3)c2c(ccc3ccccc23)N1 (centres undefined)	n
O=C1CCCc2nc3c(cc21)C(=O)CCC3	4
CCN(CC)c1ccc(CNc2nc3ccccc3n2C(C)C)cc1	n
COc1ccc(C2CC(=O)C3=C(C2)Nc2ccccc2NC3c2cc(OC)ccc2OC)cc1 (centres undefined)	n
CCOC(=O)c1c(CS(=O)(=O)c2ccccc2)n(C)c2cc(Br)c(O)cc12	n
c1ccc2c(c1)nc(NCc1ccc3c(c1)OCO3)n2CCN1CCOCC1	n
CC(=O)Nc1c(-c2cccc(C(F)(F)F)c2)c(C(F)(F)F)nn1C	n
CC12CN3CC(c4ccccc4)(CN(C1)C3c1ccccc1O)C2=O (centres undefined)	n
Cc1cc2nc(NC3=NCN(Cc4ccco4)CN3)nc(C)c2cc1C	n
Nc1cccc(-c2nc3ncccc3o2)c1	n
O=C(CC1(O)C(=O)Nc2ccccc21)c1ccc(C2CCCCC2)cc1 (centres undefined)	4.2
CCOC(=O)C(=O)N1c2ccccc2Sc2ccccc21	n
COc1ccc(-c2nc3n(n2)C(c2ccc(F)cc2)C2=C(CCCC2=O)N3)cc1 (centres undefined)	n
Oc1ccccc1C1=NN2C(C1)c1ccccc1OC2c1ccccc1 (centres undefined)	n
CCCCC(CC)CN=C(N)NC(N)=NCCCCCCN=C(N)NC(N)=NCC(CC)CCCC (centres undefined)	n
SMILES	Dicer inh
O=C(Nc1ccc(N2C(=O)c3cccnc3C2=O)cc1)c1cccs1	n
COc1ccc(NC(=O)c2cccc3c2-c2ccc(I)cc2C3)cc1	n
CCOC(=O)c1c(C)n(C)c2ccc(OCC(O)CNC3CCCC3)cc12 (centres undefined)	n
Cc1nonc1NC(=O)OC(C)C	n
COCCCNC(=S)N/N=C/c1ccc(O)cc1	n
c1ccc(-n2cnc3cc(NCc4ccccn4)ccc32)cc1	n
O=C(Nc1ccc(F)cc1F)N1CCN(Cc2ccccc2)CC1	3.04
COc1ccc(OC)c(S(=O)(=O)N(C(=O)c2cccnc2)c2ccc3oc(=O)sc3c2)c1	n
O=C(CSc1nn(-c2ccccc2)c(=S)s1)Nc1nccs1	n
COC(=O)C1=NOC2C(=O)N(c3ccc(F)cc3)C(=O)C12 (centres undefined)	n
Cc1onc(-c2ccccc2Cl)c1C(=O)Nc1cccc2cccnc12	n
COC(=O)c1cc(=O)nc2sc3ccccc3n12	n
Cc1cc2nc(NC3=NCN(CCCN4CCOCC4)CN3)nc(C)c2cc1C	n
O=C(O)C(Cc1ccccc1)N1C(=O)c2cccc3cccc(c23)C1=O (centres undefined)	n
O=C(NCc1csc2ccccc12)C1CC1	n
CC(=O)Nc1ccc(S(=O)(=O)Oc2ccccc2Cl)cc1	n
COc1cc(C2c3c(oc4ccccc4c3=O)C(=O)N2Cc2ccccc2)ccc1O (centres undefined)	n
CN(/N=C/C=N/Nc1ccccc1)c1ccc(Cl)cc1[N+](=O)[O-]	n
c1ccc2c(c1)nc1n2CN(C2CCCCC2)CN1	n
CC1=C(C(=O)OC2CCCCC2)C(c2ccccn2)C2=C(CC(c3ccccc3)CC2=O)N1 (centres undefined)	n
N#C/C(=C\c1ccc(Cl)cc1)C(=O)Nc1ccc(F)c(F)c1F	n
COc1ccc(C2CC(=O)C3=C(C2)Nc2ccccc2NC3c2cccc3ccccc23)cc1OC (centres undefined)	5.4
COC(=O)c1cn(C(=O)c2cccs2)c2ccccc12	3
O=S(=O)(c1ccc(F)cc1)N1CCN(Cc2ccc3c(c2)OCO3)CC1	3.2
CCOC(=O)C1CCN(C(=O)Nc2ccc(F)cc2F)CC1	n
SMILES	Dicer inh
CCCCN1C(=O)C2(/C(=C(/O)c3ccc(C)c(F)c3)C(=O)C(=O)N2CCCN(C)C)c2ccccc21 (centres undefined)	n
COc1cc(/C=N/NC(=S)NCCc2ccccc2)cc(OC)c1OC	n
Cc1ccc2nc(CCCC(=O)O)[nH]c2c1	3.6
Cc1cc2c(cc1C)CSC(c1ccc(N(C)C)cc1Cl)SC2	n
Cc1ccc2ccc(C(Nc3ccccn3)c3ccc(Cl)cc3)c(O)c2n1 (centres undefined)	4.77
FC(F)(F)c1cc(-c2ccccc2)n[nH]1	n
O=C1Sc2ccc(S(=O)(=O)Nc3ccc4oc(=O)sc4c3)c3cccc1c23	11
COC(=O)c1c(C(C)=O)c(C)n(C)c1C	n
COc1ccc(CCNC(=O)C(Sc2ccc(Cl)cc2)c2ccccc2)cc1OC (centres undefined)	n
Cc1ccc(S(=O)(=O)N2Cc3ccccc3C(C)CC23CCCCC3)cc1 (centres undefined)	n
C=CCNc1nc(-c2ccccc2)cs1	n
Cc1cc2nc(C)c(-c3ccccc3)c(N)n2n1	n
CCOC(=O)N1CCC(N2CCCC(C(=O)N3CCCC3)C2)CC1 (centres undefined)	n

Bioassay records (PubChem BioAssay)
